In PubChem BioAssay (EPA / NIEHS) one finds AC50 and outcome data, which are given here for 40 molecules.

The source made the active and inactive calls. The calls were made as follows: active = hit-call score of the fitted dose curve at least 0.9, where 1 is the maximum; inactive = score below 0.9.

The nature of this test: BSK_hDFCGF_SRB: Viability Assessment in the BioMAP Diversity Plus: hDFCGF Assay (AID 2283061).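 Also: cells exposed to compound for 24 h before the read.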 The note with it: primary human foreskin fibroblasts. On the procedure:
BSK_hDFCGF is a cell-based, multiplexed-readout assay that uses foreskin fibroblast, a human skin primary cell, with measurements taken at 24 hours after chemical dosing in a 96-well plate.BSK_hDFCGF_SRB is an assay component measured in the BSK_hDFCGF assay. It measures 0.1% sulforhodamine related to cell death using Sulforhodamine staining technology.Data from the assay component BSK_hDFCGF_SRB was analyzed into 1 assay endpoint. This assay endpoint, BSK_hDFCGF_SRB, was analyzed with bidirectional fitting relative to DMSO as the negative control and baseline of activity. Using a type of viability reporter, gain or loss-of-signal activity can be used to understand changes in the signaling. Furthermore, this assay endpoint can be referred to as a primary readout, because this assay has produced multiple assay endpoints where this one serves a signaling function. To generalize the intended target to other relatable targets, this assay endpoint is annotated to the cell morphology intended target family, where the subfamily is cell conformation.
The levels of cell surface (or secreted, indicated by the prefix "s") biomarker endpoints were measured by ELISA. Overt cytotoxicity to cells in confluent adherent cultures (all systems other than the BT system) was assessed by measuring total protein levels using sulforhodamine B (SRB) staining in parallel cultures at the time of biomarker measurements, indicated as SRB endpoints. For proliferation assays for adherent cell types, individual cell types are cultured at sub-confluence and relative cell numbers quantified by SRB staining at time points optimized for each system (48 h: 3C and CASM3C systems; 72 h: BT and HDF3CGF systems; 96 h: SAg system). SRB was performed by staining cells with 0.1% SRB after fixation with 10% TCA and reading wells at 560 nm.Viability and proliferation of PBMC (T cells) was quantified by Alamar Blue reduction for the SAg and BT systems. For PBMC viability (referred to as PBMC Cytotoxicity within the assay endpoint names), cells were plated (75,000/well in a 96-well plate) and then chemical samples added for 1 h before addition of activators, SEB and TSST-1 (20 ng/mL final concentration each). Cells were incubated for 90 h. Then, Alamar Blue (20 uL/well) (Invitrogen, Cat DAL1100) was added for 6 h, and the plates were read with a fluorescence microplate reader at 546/580 nm (excitation/emission). For PBMC proliferation, cells were plated and activated as above but incubated for only 16 h prior to addition of Alamar Blue. Plates were read after 6 h.
For orientation: AC50 means the concentration at which the activity in the assay is half-maximal. For `CC(C)N1C(=O)N(c2ccccc2)CSC1=NC(C)(C)C`, the AC50 is 32.7 µM (active).
With `CC(C)NC(=O)N1CC(=O)N(c2cc(Cl)cc(Cl)c2)C1=O`, the result was inactive.
On to `Cc1nc(N(C)C)nc(OC(=O)N(C)C)c1C`, for which the AC50 was 29.8 µM (active).
Consider `CCCCC(C#N)(Cn1cncn1)c1ccc(Cl)cc1` (stereo not given), for which the result was inactive.
In the case of `CNC(=O)Oc1cccc2ccccc12`, the outcome was inactive.
Consider `COCC(=O)N(c1c(C)cccc1C)C(C)C(=O)OC` (stereo not given), for which the outcome was inactive.
For `Cc1cnc(C2=NC(C)(C(C)C)C(=O)N2)c(C(=O)O)c1` (stereo not given), the outcome was inactive.
As to `O=c1n(Cl)c(=O)n(Cl)c(=O)n1Cl`, the outcome was inactive.
With `O=C1C2CC=CCC2C(=O)N1SC(Cl)(Cl)Cl` (stereo not given), the AC50 was 6.26 µM (active).
On the same count and under the same terms, as for `CCOc1cc(C(C)(C)C)ccc1C1COC(c2c(F)cccc2F)=N1` (stereo not given), the figure is 19.7 µM (active).
Consider `COC(=O)N(C(=O)N1CO[C@@]2(C(=O)OC)Cc3cc(Cl)ccc3C2=N1)c1ccc(OC(F)(F)F)cc1`, for which the AC50 is 3.65 µM (active).
The same measure, in the same setting: with `Clc1nc(Cl)nc(Nc2ccccc2Cl)n1` the figure was 31.7 µM (active).
With `CCNP(=S)(OC)O/C(C)=C/C(=O)OC(C)C` (stereo not given), the result was inactive.
Regarding `COC(=O)NC(=S)Nc1ccccc1NC(=S)NC(=O)OC`, the result was inactive.
Take `Clc1cccc(C(Cl)(Cl)Cl)n1`: the outcome was inactive.
On to `Cc1ccc(N=CN(C)C=Nc2ccc(C)cc2C)c(C)c1`, for which the AC50 was 28.4 µM (active).
Consider `C=C(C)CN(CC)c1c([N+](=O)[O-])cc(C(F)(F)F)cc1[N+](=O)[O-]`, for which the outcome was inactive.
Same read-out and setting: with `CCSC(=O)N1CCCCCC1` the entry was “inactive”.
On the same count and under the same terms, with `Cn1c(-c2ccccc2)cc(-c2ccccc2)[n+]1C` the entry was “inactive”.
As to `CC(C)(C)C(=O)C(Oc1ccc(Cl)cc1)n1cncn1` (stereo not given), the outcome was inactive.
Take `CC1(C)CCC(=Cc2ccc(Cl)cc2)C1(O)Cn1cncn1` (stereo not given): the outcome was inactive.
Take `COC(=O)c1c(C(F)F)nc(C(F)(F)F)c(C2=NCCS2)c1CC(C)C`: the outcome was inactive.
On the same count and under the same terms, as for `CCCCC(O)(Cn1cncn1)c1ccc(Cl)cc1Cl` (stereo not given), the entry is “inactive”.
For the molecule `Cc1cc(C)nc(Nc2ccccc2)n1`, the outcome was inactive.
`CS(=O)(=O)c1cc(C(F)(F)F)ccc1C(=O)c1cnoc1C1CC1`: the outcome was inactive.
With `COCc1cnc(C2=NC(C)(C(C)C)C(=O)N2)c(C(=O)O)c1` (stereo not given), the outcome was inactive.
`CC(C)C1(C)N=C(c2ncccc2C(=O)O)NC1=O` (stereo not given): the outcome was inactive.
For the molecule `CSC(=O)c1c(C(F)F)nc(C(F)(F)F)c(C(=O)SC)c1CC(C)C`, the result was inactive.
For the molecule `Cc1c(COC(=O)[C@@H]2[C@H](/C=C(\Cl)C(F)(F)F)C2(C)C)cccc1-c1ccccc1`, the outcome was inactive.
As for `N#CN=C1SCCN1Cc1ccc(Cl)nc1`, the outcome was inactive.
As for `CCCCOCN(C(=O)CCl)c1c(CC)cccc1CC`, the AC50 is 31.1 µM (active).
For `Nc1c(Cl)c(F)nc(OCC(=O)O)c1Cl`, the result was inactive.
In the case of `CCOP(=S)(OCC)Oc1nc(Cl)n(C(C)C)n1`, the result was inactive.
Turning to `OC(c1ccc(Cl)cc1)(c1ccc(Cl)cc1)C(Cl)(Cl)Cl`, the AC50 was 10.5 µM (active).
As to `CCNC(=O)NC(=O)C(C#N)=NOC`, the outcome was inactive.
On to `COC(=O)NS(=O)(=O)c1ccc(N)cc1`, for which the result was inactive.
As for `COP(=S)(OC)Oc1ccc([N+](=O)[O-])c(C)c1`, the outcome was inactive.
`N#Cc1c(Cl)cccc1Cl`: the result was inactive.
In the case of `CC(C)=CC1C(C(=O)OCc2coc(Cc3ccccc3)c2)C1(C)C` (stereo not given), the result was inactive.
Turning to `COCC(C)N(C(=O)CCl)c1c(C)csc1C` (stereo not given), the result was inactive.
